Results from PubChem BioAssay (NCATS).
Values without a mark were called inactive. Inconclusive results are not listed. Where a call stands in place of a potency, no number is given. The source made the active and inactive calls. Calls come from the whole dose curve; as a rule, active = well fitted curve in the direction sought with a large enough effect; inconclusive = small, poorly fitted or top-dose-only effect, or another doubt; inactive = no such curve, though single readings can be large; an effect the other way counts as inactive or inconclusive. Peptide text beside a SMILES is read from it. * marks the point of attachment. Hexanoyl = CCCCCC(=O)*

Columns and labels:
[1] = OV-KATE Cancer Cell Toxicity qHTS against the NCATS CANVASS Library (AID 1347345); note: potency is the fitted concentration of half-maximal effect
Procedure, shortened: (§1)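 Step one: seed 1000 cells per well. Step two: incubate 4 h. Step three: add test compounds in 11 concentrations. Step four: culture 72 h, then add CellTiter-Glo and record luminescence after 15min.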

[2] = HPAF-II Cancer Cell Toxicity qHTS against the NCATS CANVASS Library (AID 1347346); note: nearly all actives have a fitted effect of over 55% in size; note: potency is the fitted concentration of half-maximal effect
Procedure, shortened: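 Cytotoxicity read-out was CellTiter-Glo luminescence after 72 h at 37 degrees C exposure of HPAF-II cells (1000/well) to compounds in an 11-point titration.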

[3] = UWB1.289 Cancer Cell Toxicity qHTS against the NCATS CANVASS Library (AID 1347347); note: nearly all actives have a fitted effect of over 60% in size; note: potency is the fitted concentration of half-maximal effect
Procedure, shortened: as §1

[4] = Panc-1005 Cancer Cell Toxicity qHTS against the NCATS CANVASS Library (AID 1347349); note: nearly all actives have a fitted effect of over 60% in size; note: potency is the fitted concentration of half-maximal effect
Procedure, shortened: as §1

[5] = SW1088 Cancer Cell Toxicity qHTS against the NCATS CANVASS Library (AID 1347350); note: nearly all actives have a fitted effect of over 75% in size; note: potency is the fitted concentration of half-maximal effect
Procedure, shortened: as §1

[6] = U-118MG Cancer Cell Toxicity qHTS against the NCATS CANVASS Library (AID 1347351); note: potency is the fitted concentration of half-maximal effect
Procedure, shortened: as §1

[7] = COV-362 Cancer Cell Toxicity qHTS against the NCATS CANVASS Library (AID 1347352); note: series mostly up to about 38 µM
Procedure, shortened: (§2)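 Toxicity was measured as CellTiter-Glo luminescence after 72 h exposure to an 11-point compound series. Compound was added to 1000 cells/well 4 h after seeding.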

[8] = UWB1.289-WTBRCA1 Cancer Cell Toxicity qHTS against the NCATS CANVASS Library (AID 1347354); note: potency is the fitted concentration of half-maximal effect
Procedure, shortened: as §2

[9] = HEK-293 Cancer Cell Toxicity qHTS against the NCATS CANVASS Library (AID 1347355); note: nearly all actives have a fitted effect of over 65% in size; note: potency is the fitted concentration of half-maximal effect; for outcome: series mostly up to about 46 µM
Procedure, shortened: as §2

[10] = KB-8-5-11 Cancer Cell Toxicity qHTS against the NCATS CANVASS Library (AID 1347364); note: nearly all actives have a fitted effect of over 75% in size; note: potency is the fitted concentration of half-maximal effect
Procedure, shortened: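 Viability read as CellTiter-Glo luminescence after 72 h at 37 °C, 5% CO2. 11-point compound series on 500 KB-8-5-11 cells/well in DMEM/10% FBS. Follow-up plating included 1 uM tariquidar in the medium.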

[11] = SDT Cancer Cell Toxicity qHTS against the NCATS CANVASS Library (AID 1347365);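 note: SDT canine glioma cells 500 per well in 1536 well plates; series mostly up to about 46 µM; nearly all actives have a fitted effect of over 60% in size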
Procedure, shortened: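 Cytotoxicity taken from CellTiterGlo ATP luminescence after 72 hr at 37C, 5% CO2. Canine glioma line SDT, 500 cells/well, treated at 11 concentrations; bortezomib dose series as control.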

[12] = qHTS for ATAD5 Agonist screened against the NCATS CANVASS Library (AID 1347367);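 note: luciferase reporter driven by ATAD5 which rises upon DNA damage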
Procedure, shortened: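 HEK293T-ATAD5 luc reporter; 2000 cells/well; 5hr settle; cpd 11-pt qHTS; 16hr 37C 5% CO2 dark; viability by CellTiter-Fluor (AFC fluorescence); then luciferase luminescence, 30min RT.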

[13] = target: Nuclear receptor subfamily 1 group I member 3 (Homo sapiens) (UniProt Q14994); assay: qHTS for Constitutive Androstane Receptor (CAR) Antagonist screened against the NCATS CANVASS Library (AID 1347372);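 note: cells stimulated with 50 nM CITCO agonist so inhibition reflects antagonism; series mostly up to about 46 µM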
Chain of Nuclear receptor subfamily 1 group I member 3 (Homo sapiens) (Q14994 whole entry, looked up): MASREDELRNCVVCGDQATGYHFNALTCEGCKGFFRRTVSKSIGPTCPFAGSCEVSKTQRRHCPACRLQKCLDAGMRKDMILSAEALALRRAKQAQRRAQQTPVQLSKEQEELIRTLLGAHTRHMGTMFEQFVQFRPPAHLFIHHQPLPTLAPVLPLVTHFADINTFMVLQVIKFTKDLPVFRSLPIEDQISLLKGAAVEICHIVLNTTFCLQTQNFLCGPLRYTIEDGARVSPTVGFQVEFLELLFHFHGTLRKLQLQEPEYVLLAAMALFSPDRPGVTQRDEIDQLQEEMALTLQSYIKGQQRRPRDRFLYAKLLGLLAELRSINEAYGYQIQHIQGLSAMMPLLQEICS
Procedure, shortened: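 Antagonist mode: compound added alongside 50 nM CITCO to HepG2-hCAR-CYP2B6 reporter cells, 24hr at 37C. Viability by CellTiter-Fluor fluorescence, then CAR-driven luciferase by ONE-Glo luminescence.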

[14] = target: Nuclear receptor subfamily 1 group I member 3 (Homo sapiens) (UniProt Q14994); assay: qHTS for Constitutive Androstane Receptor (CAR) Agonist screened against the NCATS CANVASS Library (AID 1347373);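 note: every well also contained 1.5 µM PK11195 alongside the test compound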
Procedure, shortened: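 Agonist mode with 1.5uM PK11195 present: compounds for 24hr on HepG2-hCAR-CYP2B6 cells. CellTiter-Fluor fluorescence (ex 405, em 540 nm) gives viability; ONE-Glo luminescence reports CAR activation.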

[15] = qHTS for Hypoxia signaling pathway (HIF-1) agonists against the NCATS CANVASS Library (AID 1347375)
Procedure, shortened: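 Beta-lactamase reporter under HRE control in ME-180 cells; compounds (11-point qHTS series) added after 5 hrs plating, then 17 hrs at 37C. FRET substrate read after 2 hr; same-well CellTiter-Glo luminescence gave viability and normalization.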

[16] = qHTS for inhibitors of Wild type Zika virus screened against the NCATS CANVASS Library (AID 1347396);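 note: ATP luminescence of surviving cells so rescue from viral cell killing; series mostly up to about 46 µM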
Procedure, shortened: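 Using ATP-based luminescence (CellTiter Glo), this screen scores rescue of Vero 766 cells from wild-type Zika killing at 72 h post-infection. Compounds are tested in a concentration series.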

[17] = qHTS for Hypoxia signaling pathway (HIF-1) antagonists against the NCATS CANVASS Library (AID 1347374); note: nearly all actives have a fitted effect of over 60% in size; note: potency is the fitted concentration of half-maximal effect
Procedure, shortened: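 Antagonism scored as loss of CoCl2-driven (60 uM stock added) HRE beta-lactamase signal, read by CCF4 FRET at 460/530 nm. Compounds were tested in an 11-point series on ME-180 reporter cells for 17 hrs at 37C, with parallel CellTiter-Glo cytotoxicity.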

[18] = DH5-alpha competent E. coli microbial cell viability qHTS against the NCATS CANVASS Library (AID 1347377); settings: outcome: dose series up to 46.1 µM unless noted
Procedure, shortened: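 Bacterial viability as ATP-dependent luminescence (BacTiter-Glo), read after overnight 37 °C exposure of DH5-alpha competent E. coli to compounds in 11-point titration.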

[19] = Secretion counterscreen for inhibitors of the SERCaMP assay screened against the NCATS CANVASS Library (AID 1347390);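 note: light from luciferase secreted into medium read as a measure of general secretion; series mostly up to about 77 µM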
Procedure, shortened: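 SH-SY5Y-GLuc STOP cells; 4 h attach; cpds 0.001 - 77 uM (qHTS, 11 pts), 20 h 37C/5% CO2; coelenterazine in glow buffer; luminescence, 5 s exposure.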

[20] = qHTS for inhibitors of ER calcium dysfunction: SERCaMP assay screened against the NCATS CANVASS Library (AID 1347393); note: nearly all actives have a fitted effect of over 40% in size; note: potency is the fitted concentration of half-maximal effect
Procedure, shortened: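 Thapsigargin-induced ER calcium depletion drives GLuc-SERCaMP secretion from SH-SY5Y cells; compounds given 16 h beforehand were scored by lowered coelenterazine luminescence after 4 h challenge.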

SMILES	Potency [1]	Potency [2]	Potency [3]	Potency [4]	Potency [5]	Potency [6]	Potency [7]	Potency [8]	Potency [9]	Potency [10]	Potency [11]	Potency [12]	Potency [13]	Potency [14]	outcome [15]	outcome [16]	Potency [17]	outcome [18]	Potency [19]	Potency [20]
COC(=O)[C@@]12Oc3cccc(O)c3C(O)=C1C(=O)C[C@H](C)[C@H]2O	inactive	inactive	inactive	inactive	inactive	inactive	inactive	inactive	inactive	inactive	inactive	inactive	inactive	inactive	inactive	inactive	–	–	–	–
CC(C)=CCCC(C)(O)[C@H]1CC=C(C)C(O)C1 (stereo not given in full)	inactive	inactive	inactive	inactive	inactive	inactive	inactive	inactive	inactive	inactive	inactive	inactive	inactive	inactive	inactive	inactive	inactive	inactive	inactive	inactive
CCCCCC(=O)N[C@@H](CC(C)C)C(=O)N[C@H](C=O)CCC(=O)O (Hexanoyl-Leu-Glu-aldehyde)	inactive	inactive	inactive	inactive	inactive	inactive	inactive	inactive	inactive	inactive	inactive	–	inactive	inactive	inactive	inactive	inactive	inactive	inactive	inactive
O=c1cc(-c2ccc(O)cc2)oc2cc(O)c([C@@H]3OC(CO)[C@H](O)[C@@H](O)[C@H]3O)c(O)c12 (stereo not given in full)	inactive	inactive	inactive	inactive	inactive	inactive	inactive	inactive	inactive	inactive	inactive	inactive	inactive	–	inactive	inactive	inactive	inactive	inactive	inactive
C/C=C(/CO)C(=O)O[C@@H]1[C@H](O)[C@@H](C(=O)OC)O[C@@H]2C[C@H]3OC(n4cnc5c(N)ncnc54)[C@H](OC)[C@H]3O[C@@]12O (stereo not given in full)	inactive	inactive	inactive	inactive	inactive	inactive	inactive	inactive	inactive	inactive	inactive	inactive	–	inactive	–	inactive	inactive	inactive	inactive	inactive
CC1(C)CC[C@]2(CO)CC[C@]3(C)C(=CCC4[C@@]5(C)CC[C@H](O)C(C)(C)C5CC[C@]43C)C2C1 (stereo not given in full)	inactive	inactive	inactive	inactive	inactive	inactive	inactive	inactive	inactive	inactive	inactive	–	–	–	inactive	inactive	inactive	inactive	–	inactive
[C-]#[N+][C@@]12C(=O)[C@@H]3[C@@H](O[C@@]4(C(=O)N(C)c5cccc1c54)C3(C)C)C(=O)[C@@]2(C)C=C	inactive	inactive	inactive	inactive	inactive	inactive	inactive	inactive	inactive	inactive	inactive	inactive	–	inactive	inactive	–	2.98 µM (active)	inactive	inactive	–
C=C(Cl)[C@](Cl)(CBr)CC[C@@H](Br)C(C)(C)Cl	10.6 µM (active)	6.68 µM (active)	14.9 µM (active)	3.75 µM (active)	2.98 µM (active)	8.41 µM (active)	inactive	18.8 µM (active)	9.35 µM (active)	9.35 µM (active)	–	–	inactive	inactive	–	inactive	–	inactive	inactive	–
CCC(C)=C1OC(=O)[C@H](C)[C@H](O)[C@H](Cc2cccnc2)NC(=O)C(NC(=O)c2ncccc2O)C(C)OC1=O (stereo not given in full)	inactive	inactive	inactive	inactive	inactive	inactive	inactive	inactive	inactive	inactive	inactive	inactive	inactive	–	inactive	inactive	–	–	inactive	–
CN1CC[C@@]2([C@@]34CCN(C)[C@@H]3Nc3ccccc34)c3ccccc3N[C@@H]12	inactive	inactive	inactive	inactive	inactive	inactive	inactive	inactive	inactive	inactive	–	–	inactive	inactive	inactive	inactive	inactive	–	inactive	–
C/C=C1/C2=CCCN3C(=O)O[C@H]([C@H]1O)[C@H]23	inactive	inactive	–	inactive	inactive	inactive	inactive	inactive	inactive	–	inactive	inactive	–	–	inactive	inactive	inactive	inactive	inactive	inactive
COc1ccc([C@@H]2c3cc4c(cc3C(=O)C(C)C2C)OCO4)cc1OC (stereo not given in full)	inactive	inactive	inactive	inactive	inactive	inactive	inactive	inactive	inactive	–	inactive	inactive	inactive	–	inactive	inactive	inactive	inactive	–	7.67 µM (active)
